Assay [1] concerns the target Calcium and integrin-binding protein 1 (Homo sapiens) (UniProt Q99828). Briefly: Primary qHTS for Identification of Calcium Integrin Binding Protein 1 (CIB1) Competitor (AID 1508620).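 Also: GST tagged CIB1 binding a fluorescein labelled alphaIIb integrin peptide tracer; top concentration of the series differs between compounds.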 The method, boiled down:
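Fluorescence polarization competition: GST-tagged CIB1 (1 uM final) preincubated with compound 15 min at room temperature, then FITC-labelled alphaIIb peptide (100 nM final) added. After 15 min at room temperature, polarization read at Ex 480/Em 540.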
Background: In qHTS, concentration-response curves come from the screen itself.

A short description of assay [2]: Counterscreen qHTS for small molecule stabilizers of the endoplasmic reticulum resident proteome: GLuc-NoTag assay (AID 1508627). Also: potency is read from the fitted curve at half-maximal effect. In short, it runs like this:
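SH-SY5Y cells stably expressing constitutively secreted GLuc without SERCaMP tag, exposed to compound for 19 hr, then to 100 nM thapsigargin for 4 hr at 37C. Medium luciferase was read by coelenterazine luminescence without lysis.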
In general terms: Counterscreens check selectivity or assay interference.

Assay [3] in a line: Confirmatory qHTS for small molecule stabilizers of the endoplasmic reticulum resident proteome: Secreted ER Calcium Modulated Protein (SERCaMP) assay (AID 1508628). Also: series mostly up to about 76 µM; nearly all actives have a fitted effect of over 40% in size. The method, boiled down: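 SH-SY5Y cells stably expressing GLuc-SERCaMP, treated 16 h with compound (primary 1.53, 7.67, 38.3 uM; confirmation 11 concentrations, up to 76.6 uM), then 100 nM thapsigargin for 4 h. Secreted Gaussia luciferase in medium read by coelenterazine luminescence.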

Assay [4] can be described thus: Primary qHTS for small molecule stabilizers of the endoplasmic reticulum resident proteome: Secreted ER Calcium Modulated Protein (SERCaMP) assay (AID 1508630). In short, it runs like this:
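GLuc-SERCaMP-expressing SH-SY5Y cells, pretreated 16 h with compound, are challenged with thapsigargin to empty ER calcium stores; after 4 h, coelenterazine is added directly to the medium and luminescence is imaged.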

Assay [5] is described as follows: Primary qHTS for inhibitors of nuclear receptor binding SET domain protein 2 (NSD2) in an isogenic RCH-ACV NSD2 p.E1099K mutant (9B) (AID 1645876). Also: nearly all actives have a fitted effect of over 70% in size. Also: potency is read from the fitted curve at half-maximal effect.
A short description of assay [6]: Primary qHTS for inhibitors of nuclear receptor binding SET domain protein 2 (NSD2) in an RCH-ACV wild type WT cells (2C) (AID 1645877). Also: nearly all actives have a fitted effect of over 70% in size. Also: potency is read from the fitted curve at half-maximal effect.
Assay [7] has as its target Protein phosphatase 1D (Homo sapiens) (UniProt O15297). Briefly: RapidFire Mass Spectrometry qHTS Assay for Modulators of WT P53-Induced Phosphatase 1 (WIP1) (AID 1347424).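 Also: amount of dephosphorylated VEPPL-S-QETFS peptide product formed by WIP1.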 Also: potency is read from the fitted curve at half-maximal effect. In short, it runs like this: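 10 nM WIP1 preincubated with compounds 1 hr at room temperature in pH 7.5 Tris buffer with 30 mM MgCl2, 1 mM TCEP; 2 uM VEPPL-pS-QETFS phosphopeptide for 5 min, formic acid quench; dephosphorylated product quantified by RapidFire MS against labelled standard.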

Assay [8] has the same target. Briefly: Rhodamine-PBP qHTS Assay for Modulators of WT P53-Induced Phosphatase 1 (WIP1) (AID 1347425). The method, boiled down: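 The read-out is the change in Rhodamine-PBP fluorescence (f1 - f0, ex 525/em 598 nm) as Pi is released, read each minute for 11 min. Final reaction: 5 nM WIP1, 10 uM phosphopeptide VEPPL-pS-QETFS, 10 uM Rh-PBP, 50 mM Tris-HCl pH 7.5, 30 mM MgCl2. Compound was preincubated with enzyme for 1 hour at room temperature.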

Assay [9] deals with Cytochrome P450 2C9 (Homo sapiens) (UniProt P11712). Description: Cytochrome P450 family 2 subfamily C member 9 (CYP2C9) small molecule antagonists: luciferase biochemical (cell-free) qHTS assay (AID 1645842; active = well fitted curve in the direction sought with a large enough effect in the repeat runs; an effect the other way counts as inactive or inconclusive; also: nearly all actives have a fitted effect of over 55% in size; also: potency is read from the fitted curve at half-maximal effect). The method, boiled down: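 Luminescence, after 20 min with luciferin detection reagent, reflected CYP2C9 turnover during a 1 h NADPH-driven reaction at 37C. Enzyme-substrate mix contained 0.4% bovine serum albumin and was preincubated with compound 10 min at room temperature.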
Sequence of Cytochrome P450 2C9 (Homo sapiens) (P11712 whole entry, looked up): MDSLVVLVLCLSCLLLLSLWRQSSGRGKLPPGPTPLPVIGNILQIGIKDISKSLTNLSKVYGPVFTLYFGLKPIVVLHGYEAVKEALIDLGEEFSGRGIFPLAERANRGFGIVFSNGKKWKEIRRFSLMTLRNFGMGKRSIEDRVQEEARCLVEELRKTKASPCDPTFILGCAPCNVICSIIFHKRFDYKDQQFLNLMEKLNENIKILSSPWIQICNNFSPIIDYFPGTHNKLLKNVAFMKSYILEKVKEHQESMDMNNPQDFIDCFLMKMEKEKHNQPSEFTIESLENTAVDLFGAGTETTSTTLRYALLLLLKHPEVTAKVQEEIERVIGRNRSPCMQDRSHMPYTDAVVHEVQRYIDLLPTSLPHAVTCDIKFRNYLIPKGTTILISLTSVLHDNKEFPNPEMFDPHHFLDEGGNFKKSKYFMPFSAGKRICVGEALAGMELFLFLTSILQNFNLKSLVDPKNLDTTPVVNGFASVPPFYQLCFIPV

A short description of assay [10]: Primary qHTS for inhibitors of La Crosse Virus (LACV) - induced cell death in SH-SY5Y cells (AID 1508616).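 Also: top concentration of the series differs between compounds; higher means more rescue of cells from virus-induced death.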 In short, it runs like this:
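SH-SY5Y cells (6000/well) plated 24 h, then given compounds by pin transfer and LACV at 0.01 MOI for 6 days at 37C. Viability measured by ATPLite luminescence, normalized to infected DMSO and uninfected DMSO.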

“And” between values parts separate entries of the source, which are not always exact repeats. Equal entries are not always repeated. Records with an inconclusive call do not appear. Where a call stands in place of a potency, no number is given. The source made the active and inactive calls. Unless noted, calls follow the shape of the dose curve; as a rule, active = well fitted curve in the direction sought with a large enough effect; inconclusive = small, poorly fitted or top-dose-only effect, or another doubt; inactive = no such curve, though single readings can be large; an effect the other way counts as inactive or inconclusive.

Sequence of Calcium and integrin-binding protein 1 (Homo sapiens) (Q99828 whole entry, looked up): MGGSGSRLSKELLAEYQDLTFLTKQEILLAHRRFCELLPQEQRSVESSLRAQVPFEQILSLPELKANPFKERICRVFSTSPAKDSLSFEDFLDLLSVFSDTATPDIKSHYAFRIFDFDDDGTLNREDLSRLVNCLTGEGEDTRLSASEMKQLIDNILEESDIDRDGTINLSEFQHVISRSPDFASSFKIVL
Sequence of Protein phosphatase 1D (Homo sapiens) (O15297 whole entry, looked up): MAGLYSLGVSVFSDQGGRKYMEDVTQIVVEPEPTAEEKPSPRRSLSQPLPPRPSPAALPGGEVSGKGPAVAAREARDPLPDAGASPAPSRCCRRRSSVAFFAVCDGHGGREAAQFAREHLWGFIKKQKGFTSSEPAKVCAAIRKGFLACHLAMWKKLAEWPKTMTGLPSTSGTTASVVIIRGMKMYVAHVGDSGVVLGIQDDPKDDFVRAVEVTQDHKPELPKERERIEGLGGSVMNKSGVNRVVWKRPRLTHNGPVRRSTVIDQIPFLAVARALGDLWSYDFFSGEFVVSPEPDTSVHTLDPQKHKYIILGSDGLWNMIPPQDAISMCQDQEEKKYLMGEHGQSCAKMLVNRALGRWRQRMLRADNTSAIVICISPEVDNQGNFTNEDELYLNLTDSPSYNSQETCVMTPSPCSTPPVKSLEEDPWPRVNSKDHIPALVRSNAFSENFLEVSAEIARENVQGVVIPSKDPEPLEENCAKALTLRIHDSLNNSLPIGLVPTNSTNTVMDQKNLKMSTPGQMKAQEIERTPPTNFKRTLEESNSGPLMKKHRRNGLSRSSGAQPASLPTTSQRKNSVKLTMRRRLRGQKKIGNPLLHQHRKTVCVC

Regarding `COc1cc(C(C)C)c2c(c1)S(=O)(=O)N(COc1cc(=O)n3cccc(OCCN4CCCCC4)c3n1)C2=O`, the result in [1] and in [3] was inactive. Further, the Potency is 39.8 µM (active) in [2], 14.8 µM (active) in [5] and 10.5 µM (active) in assay [6]. Further, in assay [4], the Potency entry is “inactive”.
For `COc1ccc(CC2SC(=O)NC2=O)cc1C(=O)NCc1ccc(C(F)(F)F)cc1` (stereo not given), the result in [1] was inactive. Further, the Potency result in assay [4] was “inactive”.
Take `C=CC(=O)Nc1cc2c(Nc3ccc(F)c(Cl)c3)ncnc2cc1OCCCN1CCOCC1`: the Potency result in [7], in [4] and in assay [9] was “inactive” throughout. The compound was classed as inactive in [8] and in assay [1]. Further, the Potency in [5] is 1.68 µM (active) and 2.95 µM (active); in [6] it was 1.5 µM (active) and 2.95 µM (active).
Turning to `Cc1cccc(C=NNc2cc(N3CCOCC3)nc(OCCc3ccccn3)n2)c1`, in assay [1], the outcome was inactive. For the same compound, in [4], the Potency result is “inactive”.
For the compound `COc1cc(C(=O)NS(=O)(=O)c2ccccc2C)ccc1Cc1cn(C)c2ccc(NC(=O)OC3CCCC3)cc12`, the Potency in [7] was 15.8 µM (active); in assay [9] it was 13.8 µM (active). Also, in assay [10], the call was inactive. Also, the Potency entry in assay [4], in [5] and in assay [6] was “inactive” throughout.
`Cc1cc(Nc2cc(N3CCN(C)CC3)nc(C=Cc3ccccc3)n2)n[nH]1`: in [1], the outcome was inactive. Moreover, in [4], the Potency entry was “inactive”.
With `C=C1C(=CC=C2CCCC3(C)[C@@H]([C@H](C)C=CC=CC(O)(CC)CC)CC[C@@H]23)C[C@@H](O)C[C@@H]1O` (stereo not given in full), the outcome in [1] was inactive.
Consider `CC1=C(CO)C(=O)O[C@@H]([C@@H](C)[C@H]2CC[C@H]3[C@@H]4C[C@H]5O[C@]56[C@@H](O)C=CC(=O)[C@]6(C)[C@@H]4CC[C@]23C)C1`, for which the outcome in [1] was inactive. The Potency result in assay [4] is “inactive”.
Turning to `Cc1[nH]c2ccccc2c1CCNCc1ccc(C=CC(=O)NO)cc1`, in assay [1], the outcome was inactive. For the same compound, the Potency result in assay [4] was “inactive”.

(Values after PubChem BioAssay (NCATS).)
